PubChem BioAssay (NCATS)
Several values for one entry are separate records, joined by “and”; a condition that tells them apart may be missing. Equal entries are not always repeated. Records with an inconclusive call do not appear. Where a call stands in place of a potency, no number is given. Activity calls are given as the source filed them. Unless noted, the call rests on the fitted dose curve; in most records, active means well fitted curve in the direction sought with a large enough effect; inconclusive means small, poorly fitted or top-dose-only effect, or another doubt; inactive means no such curve, though single readings can be large; an effect the other way counts as inactive or inconclusive.

Legend:
[1] = target: Thioredoxin reductase 1, cytoplasmic (Rattus norvegicus) (UniProt O89049); experiment: qHTS Assay for Substrates of Mammalian Selenoprotein Thioredoxin Reductase 1 (TrxR1) (AID 488772);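 further: NADPH fluorescence in the first read after selenite addition and not the 8 min delta; series mostly up to about 57 µM; a drop in NADPH fluorescence below the no-compound background marks a TrxR1 substrate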
Outline: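 Quantitative HTS in Tris-HCl buffer at pH 7.5 with EDTA and Tween-20, using rat TrxR1, 400 uM NADPH and 400 uM selenite (final). A fall in initial NADPH fluorescence relative to background marked substrate behaviour.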

[2] = target: Thioredoxin reductase 1, cytoplasmic (Rattus norvegicus) (UniProt O89049); experiment: qHTS Assay for Inhibitors of Mammalian Selenoprotein Thioredoxin Reductase 1 (TrxR1) (AID 488773); details: Potency: inhibition; further: nearly all actives have a fitted effect of over 40% in size; further: potency means the concentration at half of the fitted maximal effect
Outline: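 Steps: enzyme (90 nM) plus NADPH (400 uM final), 5 min at ~22 deg C; compound added, 15 min; selenite (400 uM final) added; fluorescence followed for 8 min. Concentration-response curves derived from the normalized delta values.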

[3] = target: Flap endonuclease 1 (Homo sapiens) (UniProt P39748); experiment: qHTS Validation Assay for the Inhibitors of Human Flap endonuclease 1 (FEN1) (AID 488816); further: potency means the concentration at half of the fitted maximal effect
Outline: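 Human FEN1 (10 nM) preincubated 15 min at room temperature with compounds, then flap DNA substrate added at 50 nM final. Fluorescence read at 0 and 15 min; concentration-response fitted with four-parameter Hill equation.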

[4] = target: M-phase phosphoprotein 8 (Homo sapiens) (UniProt Q99549); experiment: qHTS Validation Assay for Inhibitors for MPP8 Chromodomain Interactions with Methylated Histone Tails (AID 488949); further: nearly all actives have a fitted effect of over 55% in size; further: potency means the concentration at half of the fitted maximal effect
Outline: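 MPP8 (50 nM) was preincubated with biotinylated H3(1-18)K9me3 peptide (50 nM) in PBS pH 7.4, 0.01% Tween-20 for 30 min at room temperature, then with compounds for 30 min; binding was detected by AlphaScreen.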

[5] = target: Chromobox protein homolog 1 (Homo sapiens) (UniProt P83916); experiment: qHTS Validation Assay for Inhibitors of HP1-beta Chromodomain Interactions with Methylated Histone Tails (AID 488953); further: nearly all actives have a fitted effect of over 50% in size; further: potency means the concentration at half of the fitted maximal effect
Outline: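 HP1-beta (50 nM) preformed 30 min with biotinylated H3(1-18)K9me3 peptide (50 nM) in PBS pH 7.4, 0.01% Tween-20. Compounds added for 30 min at room temperature. Complex disruption read by AlphaScreen with streptavidin donor/nickel chelate acceptor beads (10 ug/mL each).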

[6] = target: Methanococcus maripaludis chaperonin (MmCpn) (UniProt Q6LX38); experiment: High-Throughput Screening for Modulators of Cytosolic Chaperonin Activity: MmCpn Primary Screen (AID 488978);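 further: 50 nM MmCpn enzyme hydrolysing 30 µM ATP at 37 °C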
Outline: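 MmCpn (50 nM final) was preincubated with compound 5 min at RT, then 30 uM ATP (final) was added and the reaction ran 10 min at 37C. ADP produced was detected by Transcreener HTRF (ex 320 nm; em 590/665 nm).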

[7] = target: Transient receptor potential cation channel subfamily V member 1 (Homo sapiens) (UniProt Q8NER1); experiment: HTS Assay for Compounds that Act as Enhancers of the Vanilloid Receptor 1 (AID 488979)
Outline: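 TRPV1 cells loaded with Fluo-8 calcium dye; compound added and Ca2+ signal (ex 480/em 520 nm) followed 3 min, then capsaicin at EC20 added and read 2 more min to detect enhancement.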

[8] = target: Thyrotropin receptor (Homo sapiens) (UniProt P16473); experiment: qHTS Assay for Antagonists of the Thyroid Stimulating Hormone Receptor (AID 488980); further: series mostly up to about 58 µM
Outline: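 HEK293 cells transfected with human TSHR, suspended in HEPES-buffered HBSS with 70 uM RO 20-1724, were treated with compounds plus TSH at EC80 (4 nM final). cAMP was measured by competitive HTRF (cryptate anti-cAMP antibody, cAMP-d2 acceptor).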

[9] = target: D(1A) dopamine receptor (Homo sapiens) (UniProt P21728); experiment: HTS Assay for Allosteric Agonists of the Human D1 Dopamine Receptor: Primary Screen for Agonists (AID 488981)
Outline: (§1)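 Tetracycline-induced HEK293 Trex D1 cells with forced coupling to calcium, loaded with no-wash calcium dye; kinetic fluorescence read 180 s after compound addition for agonism, then a further 180 s after an EC20 dopamine challenge for potentiation.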

[10] = target: D(1A) dopamine receptor (Homo sapiens) (UniProt P21728); experiment: HTS Assay for Allosteric Agonists of the Human D1 Dopamine Receptor: Primary Screen for Potentiators (AID 488982)
Outline: as §1

[11] = target: D(1A) dopamine receptor (Homo sapiens) (UniProt P21728); experiment: HTS Assay for Allosteric Agonists of the Human D1 Dopamine Receptor: Primary Screen for Antagonists (AID 488983);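 further: calcium flux response to an EC80 dopamine challenge measured with no-wash dye; nearly all actives have a fitted effect of over 65% in size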; further: potency means the concentration at half of the fitted maximal effect
Outline: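 Tetracycline-induced HEK293 T-REx D1 line, force-coupled to calcium flux, read with no-wash calcium dye. Compound added after 10 s baseline, read 180 s for agonism, then EC80 dopamine added and read a further 180 s.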

[12] = Validation screen for small molecules that induce genotoxicity in human embryonic kidney (HEK293T) cells expressing luciferase-tagged ELG1 (AID 493106)
Outline: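 HEK293T cells expressing luciferase-tagged ELG1, 2,000 cells/well, exposed to compound 16 hr at 37 °C, 5% CO2. Luciferase read after ONE-Glo, 30 min at room temperature; increased signal indicates genetic stress.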

[13] = target: ATPase family AAA domain-containing protein 5 (Homo sapiens) (UniProt Q96QE3); experiment: Validation screen for small molecules that inhibit ELG1-dependent DNA repair in human embryonic kidney (HEK293T) cells expressing luciferase-tagged ELG1 (AID 493107);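 further: cells co-treated with the DNA-damaging agent 5-fluorouridine alongside compound; series mostly up to about 46 µM; inhibitors lower the ELG1-luciferase luminescence signal; nearly all actives have a fitted effect of over 70% in size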
Outline: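 HEK293T cells expressing luciferase-tagged ELG1, 2,000 per well, treated with 5-fluorouridine plus compound for 16 h at 37 C. ONE-Glo luminescence after 30 min at room temperature reports ELG1 reporter level.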

[14] = target: Thyrotropin-releasing hormone receptor (Homo sapiens) (UniProt P34981); experiment: qHTS for Small Molecule Agonists and Allosteric Enhancers of Human TRH Receptor: Validation Screen for Agonists (AID 493127;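 active means calcium activation more than 3 SD above the typical response in the agonist read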); details: TRH receptor agonist cell assay; at 2 µM; stronger effect = higher value
Outline: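 TRHR cells loaded with fluo-8 calcium dye; FDSS kinetic fluorescence (Ex 480/Em 530) read at 1 s/cycle after 23 nL compound addition. Agonist-mode calcium response recorded before the 10 nM TRH (EC20) addition.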

[15] = Nrf2 qHTS screen for inhibitors: Validation (AID 493153; active means well fitted inhibition curve with a large enough effect in the main read-out, with a control signal flat, not every such curve was filed as active); details: Potency: luciferase luminescence; viability change: measured here: cytotoxicity max response
Outline: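 A549 cells carrying ARE-firefly luciferase reporter, 5000 cells/well in 5% FBS OPTI-MEM, treated with compound over a concentration series for 18-24 h at 37 C. Luciferase luminescence gave Nrf2 activity; CellTiter-Fluor fluorescence gave viability.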

[16] = target: Galactokinase (Homo sapiens) (UniProt P51570); experiment: qHTS Validation Assay for Inhibitors of Human Galactokinase (GALK) (AID 493189)
Outline: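 GALK (5 nM) with 35 uM ATP and 100 uM galactose in HEPES pH8.0, MgCl2, NaCl, DTT, BSA; 1 h at room temperature. Residual ATP read by Kinase-Glo Plus luminescence after 10 min.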

[17] = Validation screen for small molecules that induce DNA re-replication in SW480 colon adenocarcinoma cells (AID 504364)
Outline: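 SW480 cells (250/well) exposed 48 h at 37 C, 5% CO2, then Hoechst-stained 40 min. Nuclear DNA content imaged by fluorescence scanning (405 nm excitation, 500-530 nm emission); re-replication scored as increased nuclei with elevated intensity.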

[18] = qHTS for Inhibitors of Cell Surface uPA Generation: Validation Assay (AID 493164)
Outline: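 RAW 264.7 cells (4000/well) were plated overnight, then exposed for 18 h at 37 C, 5% CO2 to compounds in a 7-point 1:5 titration (2.45 nM–38.3 uM final). Intracellular ATP was read by ATP-Lite luminescence.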

[19] = target: ATP-dependent 6-phosphofructokinase (Trypanosoma brucei brucei) (UniProt O15648); experiment: qHTS Assay to Find Inhibitors of T. brucei phosphofructokinase: hit validation (AID 492961); further: series mostly up to about 51 µM
Outline: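 Luminescence from ADP-Glo reports ADP generated as T. brucei PFK (1.25 nM) phosphorylates 0.5 mM fructose-6-phosphate using 0.1 mM ATP. Reactions ran 45 min at room temperature, pH 8.0.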

Chain of Flap endonuclease 1 (Homo sapiens) (P39748 whole entry, looked up): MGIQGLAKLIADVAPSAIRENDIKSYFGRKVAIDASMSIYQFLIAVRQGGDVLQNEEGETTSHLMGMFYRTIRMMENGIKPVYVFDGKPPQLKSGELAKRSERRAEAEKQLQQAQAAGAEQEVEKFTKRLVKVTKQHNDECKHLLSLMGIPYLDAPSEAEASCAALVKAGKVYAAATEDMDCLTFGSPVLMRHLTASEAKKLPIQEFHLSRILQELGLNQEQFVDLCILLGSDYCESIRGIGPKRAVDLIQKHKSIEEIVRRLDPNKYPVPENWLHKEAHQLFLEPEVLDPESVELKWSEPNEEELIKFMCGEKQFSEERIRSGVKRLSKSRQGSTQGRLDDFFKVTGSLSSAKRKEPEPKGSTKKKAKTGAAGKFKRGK
Chain of M-phase phosphoprotein 8 (Homo sapiens) (Q99549 whole entry, looked up): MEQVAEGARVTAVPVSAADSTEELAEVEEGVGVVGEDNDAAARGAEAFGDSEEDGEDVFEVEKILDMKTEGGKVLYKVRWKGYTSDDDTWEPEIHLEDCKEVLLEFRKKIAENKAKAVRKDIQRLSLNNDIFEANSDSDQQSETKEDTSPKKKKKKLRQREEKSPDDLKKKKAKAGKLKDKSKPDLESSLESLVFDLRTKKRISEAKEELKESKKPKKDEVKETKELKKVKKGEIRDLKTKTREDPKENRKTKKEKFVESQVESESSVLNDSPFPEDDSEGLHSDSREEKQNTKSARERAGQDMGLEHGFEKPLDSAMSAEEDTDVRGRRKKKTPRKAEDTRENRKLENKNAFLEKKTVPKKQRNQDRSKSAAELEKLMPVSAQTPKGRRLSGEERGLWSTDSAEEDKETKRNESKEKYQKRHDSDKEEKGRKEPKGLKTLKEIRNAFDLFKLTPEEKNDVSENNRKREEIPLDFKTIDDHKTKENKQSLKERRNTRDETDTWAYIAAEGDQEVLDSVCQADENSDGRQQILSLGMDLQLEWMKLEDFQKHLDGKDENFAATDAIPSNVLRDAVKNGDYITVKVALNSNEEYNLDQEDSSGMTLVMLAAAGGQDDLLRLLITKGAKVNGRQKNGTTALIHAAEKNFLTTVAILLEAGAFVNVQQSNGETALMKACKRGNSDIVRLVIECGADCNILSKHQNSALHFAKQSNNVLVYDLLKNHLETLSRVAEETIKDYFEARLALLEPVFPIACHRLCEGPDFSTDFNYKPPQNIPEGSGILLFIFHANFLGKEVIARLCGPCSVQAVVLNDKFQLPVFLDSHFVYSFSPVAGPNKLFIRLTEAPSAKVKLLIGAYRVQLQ
Chain of Methanococcus maripaludis chaperonin (MmCpn) (Q6LX38 1-543): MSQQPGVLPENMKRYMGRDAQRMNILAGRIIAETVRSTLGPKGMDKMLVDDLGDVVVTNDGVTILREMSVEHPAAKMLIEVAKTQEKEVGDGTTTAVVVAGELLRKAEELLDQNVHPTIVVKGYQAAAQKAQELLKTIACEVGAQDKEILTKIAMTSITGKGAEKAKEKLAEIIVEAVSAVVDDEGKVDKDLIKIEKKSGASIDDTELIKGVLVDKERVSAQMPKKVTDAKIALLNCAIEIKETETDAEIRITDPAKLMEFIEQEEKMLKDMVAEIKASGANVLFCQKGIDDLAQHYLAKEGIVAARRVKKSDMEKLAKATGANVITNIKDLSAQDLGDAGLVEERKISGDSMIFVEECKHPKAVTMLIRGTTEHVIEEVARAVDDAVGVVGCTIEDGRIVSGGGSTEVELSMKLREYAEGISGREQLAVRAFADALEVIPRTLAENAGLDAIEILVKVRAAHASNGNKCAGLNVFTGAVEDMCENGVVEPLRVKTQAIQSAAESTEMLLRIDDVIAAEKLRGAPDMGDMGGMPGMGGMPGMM
Chain of Thioredoxin reductase 1, cytoplasmic (Rattus norvegicus) (O89049 whole entry, looked up): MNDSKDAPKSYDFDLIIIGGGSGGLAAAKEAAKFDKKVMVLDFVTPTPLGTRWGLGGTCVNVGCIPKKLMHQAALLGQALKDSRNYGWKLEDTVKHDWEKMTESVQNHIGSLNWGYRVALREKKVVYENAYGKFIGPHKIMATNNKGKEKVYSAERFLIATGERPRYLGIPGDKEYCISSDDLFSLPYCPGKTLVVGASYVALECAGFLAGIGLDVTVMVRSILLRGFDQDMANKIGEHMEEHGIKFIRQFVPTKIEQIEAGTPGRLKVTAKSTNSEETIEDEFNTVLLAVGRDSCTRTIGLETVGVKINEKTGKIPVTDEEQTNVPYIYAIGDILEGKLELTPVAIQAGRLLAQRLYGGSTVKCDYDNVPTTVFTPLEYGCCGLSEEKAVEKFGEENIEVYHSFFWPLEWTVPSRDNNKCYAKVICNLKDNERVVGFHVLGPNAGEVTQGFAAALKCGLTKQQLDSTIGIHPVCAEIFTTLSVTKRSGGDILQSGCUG
Chain of Chromobox protein homolog 1 (Homo sapiens) (P83916 whole entry, looked up): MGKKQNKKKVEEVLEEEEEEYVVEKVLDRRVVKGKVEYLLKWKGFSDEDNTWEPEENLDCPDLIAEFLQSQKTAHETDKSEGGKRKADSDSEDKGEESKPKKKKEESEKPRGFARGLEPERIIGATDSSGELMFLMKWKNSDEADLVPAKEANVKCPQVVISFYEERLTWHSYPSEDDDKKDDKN
Chain of Thyrotropin receptor (Homo sapiens) (P16473 whole entry, looked up): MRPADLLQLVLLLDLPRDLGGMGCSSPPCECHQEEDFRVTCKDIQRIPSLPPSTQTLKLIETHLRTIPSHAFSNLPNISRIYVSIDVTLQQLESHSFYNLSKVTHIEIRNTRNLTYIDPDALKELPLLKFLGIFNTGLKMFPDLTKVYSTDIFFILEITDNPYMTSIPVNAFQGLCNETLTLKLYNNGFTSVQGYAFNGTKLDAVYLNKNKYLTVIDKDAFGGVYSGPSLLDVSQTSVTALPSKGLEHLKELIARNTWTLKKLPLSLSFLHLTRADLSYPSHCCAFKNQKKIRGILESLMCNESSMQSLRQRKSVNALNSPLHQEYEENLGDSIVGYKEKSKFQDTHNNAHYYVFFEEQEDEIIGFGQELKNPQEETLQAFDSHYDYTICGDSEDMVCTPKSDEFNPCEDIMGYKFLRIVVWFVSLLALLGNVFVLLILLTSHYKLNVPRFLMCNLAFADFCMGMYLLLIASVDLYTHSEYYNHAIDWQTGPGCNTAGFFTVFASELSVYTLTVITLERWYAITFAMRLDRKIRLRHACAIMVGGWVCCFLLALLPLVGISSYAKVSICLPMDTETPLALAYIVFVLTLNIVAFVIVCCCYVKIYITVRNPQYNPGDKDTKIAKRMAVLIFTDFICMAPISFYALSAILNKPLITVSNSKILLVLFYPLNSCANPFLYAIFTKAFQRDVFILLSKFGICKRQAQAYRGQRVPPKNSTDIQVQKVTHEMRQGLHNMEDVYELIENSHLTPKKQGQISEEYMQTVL
Chain of ATPase family AAA domain-containing protein 5 (Homo sapiens) (Q96QE3 whole entry, looked up, the tested form may be a part): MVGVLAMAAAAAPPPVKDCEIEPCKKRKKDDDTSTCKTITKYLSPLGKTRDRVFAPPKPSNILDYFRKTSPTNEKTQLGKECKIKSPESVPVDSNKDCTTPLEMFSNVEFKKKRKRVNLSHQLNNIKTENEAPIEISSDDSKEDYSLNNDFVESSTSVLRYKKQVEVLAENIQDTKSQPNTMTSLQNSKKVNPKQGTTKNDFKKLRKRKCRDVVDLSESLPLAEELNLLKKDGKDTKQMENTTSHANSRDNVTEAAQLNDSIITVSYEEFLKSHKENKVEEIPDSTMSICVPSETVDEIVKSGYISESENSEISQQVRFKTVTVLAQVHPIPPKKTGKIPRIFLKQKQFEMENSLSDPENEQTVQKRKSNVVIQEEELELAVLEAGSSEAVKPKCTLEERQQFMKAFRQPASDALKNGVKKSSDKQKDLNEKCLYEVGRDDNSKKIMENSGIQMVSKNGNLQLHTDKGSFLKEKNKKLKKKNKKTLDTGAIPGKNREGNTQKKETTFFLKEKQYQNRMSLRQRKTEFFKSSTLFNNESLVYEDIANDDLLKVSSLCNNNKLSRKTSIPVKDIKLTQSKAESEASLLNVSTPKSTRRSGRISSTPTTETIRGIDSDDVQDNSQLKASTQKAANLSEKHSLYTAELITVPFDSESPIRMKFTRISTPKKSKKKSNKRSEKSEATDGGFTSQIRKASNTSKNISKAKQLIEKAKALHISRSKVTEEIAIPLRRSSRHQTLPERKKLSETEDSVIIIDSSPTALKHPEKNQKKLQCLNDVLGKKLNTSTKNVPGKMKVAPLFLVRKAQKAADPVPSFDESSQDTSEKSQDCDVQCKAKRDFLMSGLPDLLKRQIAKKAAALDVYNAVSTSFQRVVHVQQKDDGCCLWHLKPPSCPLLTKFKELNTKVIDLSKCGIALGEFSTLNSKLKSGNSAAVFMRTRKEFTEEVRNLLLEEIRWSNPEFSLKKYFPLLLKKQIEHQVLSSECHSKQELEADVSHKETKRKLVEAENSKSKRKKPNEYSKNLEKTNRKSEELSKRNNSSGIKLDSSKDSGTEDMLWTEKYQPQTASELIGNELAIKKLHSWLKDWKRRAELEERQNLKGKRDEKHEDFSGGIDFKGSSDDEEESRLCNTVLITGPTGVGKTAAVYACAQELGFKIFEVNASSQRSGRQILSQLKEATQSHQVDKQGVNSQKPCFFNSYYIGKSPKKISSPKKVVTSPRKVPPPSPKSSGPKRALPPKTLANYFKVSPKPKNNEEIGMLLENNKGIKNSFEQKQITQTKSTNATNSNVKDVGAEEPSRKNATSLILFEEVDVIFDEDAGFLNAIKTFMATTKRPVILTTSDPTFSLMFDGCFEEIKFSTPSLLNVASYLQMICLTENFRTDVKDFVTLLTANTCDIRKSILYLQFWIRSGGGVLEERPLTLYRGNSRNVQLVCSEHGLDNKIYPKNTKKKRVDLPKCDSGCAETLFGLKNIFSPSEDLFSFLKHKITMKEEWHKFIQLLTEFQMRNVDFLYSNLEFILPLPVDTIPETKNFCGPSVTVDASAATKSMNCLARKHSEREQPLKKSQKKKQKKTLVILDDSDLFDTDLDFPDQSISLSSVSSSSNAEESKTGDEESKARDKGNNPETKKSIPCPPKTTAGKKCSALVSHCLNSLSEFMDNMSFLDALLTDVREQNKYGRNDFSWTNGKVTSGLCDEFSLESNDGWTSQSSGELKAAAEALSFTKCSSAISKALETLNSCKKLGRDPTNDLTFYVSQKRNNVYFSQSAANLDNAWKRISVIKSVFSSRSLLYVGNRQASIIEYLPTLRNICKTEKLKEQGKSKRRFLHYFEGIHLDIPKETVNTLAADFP

SMILES	outcome [1]	Potency [2]	Potency [3]	Potency [4]	Potency [5]	outcome [6]	outcome [7]	outcome [8]	Potency [9]	Potency [10]	Potency [11]	Potency [12]	Potency [13]	activation [14]	Potency [15]	viability change [15] [%]	outcome [16]	Potency [17]	outcome [18]	Potency [19]
C[N+](C)(C)CC#CCOC(=O)Nc1cccc(Cl)c1	inactive	21.2 µM (active)	inactive	inactive	inactive	inactive	inactive	inactive	inactive	inactive	inactive	inactive	inactive	0.875% (inactive)	inactive	-2.28	inactive	–	–	–
c1ccc2c(N3CCNCC3)cccc2c1	inactive	inactive	inactive	inactive	inactive	inactive	inactive	inactive	inactive	inactive	–	inactive	inactive	1.75% (inactive)	inactive	3.18	–	–	–	–
NC(CCCCCP(=O)(O)O)C(=O)O (stereo not given)	inactive	inactive	inactive	inactive	inactive	inactive	inactive	inactive	inactive	inactive	inactive	inactive	inactive	0.312% (inactive)	inactive	13.6	–	inactive	–	–
CN(N=O)c1ccc(O)c(O)c1	inactive	0.947 µM (active)	2.67 µM (active)	2.51 µM (active) and 2.38 µM (active)	1.58 µM (active)	inactive	inactive	inactive	inactive	inactive	inactive	inactive	inactive	-0.438% (inactive)	inactive	0.531	inactive	–	–	–
CP(=O)(O)C1=CCNCC1	inactive	inactive	inactive	inactive	inactive	inactive	inactive	inactive	–	inactive	inactive	inactive	inactive	0.188% (inactive)	inactive	-3.56	–	–	inactive	–
CN1CCc2cccc(Cl)c2CC1	inactive	inactive	inactive	inactive	inactive	inactive	inactive	inactive	inactive	inactive	2.51 µM (active)	inactive	inactive	1.31% (inactive)	inactive	2.9	inactive	–	–	–
CCCC[N+]1(C)C2CC(OC(=O)[C@H](CO)c3ccccc3)CC1C1OC12 (stereo not given in full)	inactive	inactive	inactive	inactive	inactive	inactive	–	–	inactive	inactive	inactive	inactive	inactive	–	inactive	-6.93	–	–	inactive	–
O=[N+]([O-])c1cc(O)c(O)c([N+](=O)[O-])c1	inactive	inactive	inactive	inactive	inactive	inactive	inactive	inactive	–	inactive	inactive	inactive	inactive	-0.438% (inactive)	–	–	inactive	–	–	–
CC12NC(Cc3ccccc31)c1ccccc12 (stereo not given)	inactive	inactive	inactive	inactive	inactive	inactive	inactive	inactive	inactive	inactive	inactive	inactive	inactive	–	inactive	6.2	inactive	inactive	inactive	inactive
COc1ccc2c(c1)C13CCCCC1C(C2)N(C)CC3 (stereo not given)	inactive	inactive	inactive	inactive	inactive	inactive	inactive	inactive	inactive	inactive	inactive	inactive	inactive	1.06% (inactive)	inactive	4.34	–	–	inactive	–
CCCn1c(C)c(C(=O)c2ccc3ccccc3c2)c2ccccc21	inactive	inactive	inactive	inactive	inactive	inactive	inactive	inactive	–	inactive	inactive	inactive	–	-5.69% (inactive)	–	–	inactive	–	inactive	–
COc1ccc2c(c1)[C@@]13CCCC[C@H]1[C@@H](C2)NCC3	inactive	inactive	inactive	inactive	inactive	inactive	–	inactive	–	inactive	inactive	inactive	inactive	0.0625% (inactive)	–	–	inactive	inactive	inactive	–
CCCN(CCC)CCc1ccc(O)c(O)c1	inactive	inactive	inactive	inactive	inactive	inactive	inactive	inactive	inactive	inactive	1.78 µM (active)	inactive	inactive	-3.94% (inactive)	inactive	-6.78	inactive	inactive	–	–
CC(C)NP(=O)(NC(C)C)OP(=O)(NC(C)C)NC(C)C	inactive	inactive	inactive	inactive	inactive	inactive	inactive	inactive	inactive	inactive	inactive	inactive	inactive	-2.75% (inactive)	inactive	0.686	inactive	–	inactive	–
CCCN(CCC)CCc1c[nH]c2ccc(C(N)=O)cc12	inactive	inactive	inactive	inactive	inactive	inactive	inactive	inactive	inactive	–	inactive	inactive	inactive	0% (inactive)	inactive	1.24	inactive	inactive	–	–
